# Reference: PubChem BioAssay
# Calls of active or inactive are those of the source.
# Legend:
# [1] = binders of probe aFSTL3 on microarray, primary screen, stem cell growth factor project, biochemical, small-molecule microarray, fluorescence 635/667 (AID 1064); conditions: higher = more signal;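 further: measures binding of the biotinylated anti-FSTL3 antibody to printed compounds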
# [2] = binders from COS7 lysate, DM2A8 probe, primary screen, torsin A project, cell lysate, small-molecule microarray, fluorescence 635/667 (AID 1065); conditions: higher = more signal, COS7 lysate expressing mutant human TOR1A
# [3] = binders of probe aFGF2 on microarray, primary screen, stem cell growth factor project, biochemical, small-molecule microarray, fluorescence 635/667 (AID 1067); conditions: higher = more signal;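 further: measures binding of biotinylated aFGF2 protein to printed compounds on slides; z-score merges feature fluorescence and signal-to-noise across triplicate slides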
# [4] = binders of probe aFGF10 on microarray, primary screen, stem cell growth factor project, biochemical, small-molecule microarray, fluorescence 635/667 (AID 1071); conditions: higher = more signal;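 further: score merges 667 nm spot intensity and signal to noise from triplicate slides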
# [5] = biological target: Neurogenic locus notch homolog protein 2 (Homo sapiens) (UniProt Q04721); test: Notch2 binders on small-molecule microarrays, primary screen, biochemical, small-molecule microarray, 635 nm fluorescence, stem cell growth factors (AID 1073); conditions: Notch2 binding, higher = more signal
# [6] = biological target: Pro-neuregulin-1, membrane-bound isoform (Homo sapiens) (UniProt Q02297); test: NRG1 binders on small-molecule microarrays, primary screen, psychiatric disease protein project, biochemical, small-molecule microarray, fluorescence 635/667 (AID 1075); conditions: NRG1 binding, 635 nm fluorescence, higher = more signal;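 further: score combines 667 nm spot fluorescence with signal to noise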
# [7] = tested on: Neuregulin-1 EGF-like domain; test: binders of neuregulin-1 EGF-like domain, primary screen, biochemical, small-molecule microarray, 635 nm fluorescence (AID 1081); conditions: small-molecule microarray binding, higher = more signal;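 further: binding of the protein to compounds printed on small-molecule microarray slides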
# [8] = FRG1 promoter luciferase signal modulators, primary screen, FRG1 inhibition for FSHD, cell-based, C2C12 myotubes, firefly/Renilla luciferase, luminescence (AID 1084); conditions: higher = more signal, called active from +8 up or from −8 down
# [9] = binders of probe aFST on microarray, primary screen, stem cell growth factor project, biochemical, small-molecule microarray, fluorescence 635/667 (AID 1086); conditions: higher = more signal;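 further: score merges 667 nm fluorescence with signal-to-noise of each printed compound spot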
# [10] = binders of probe aHhip on microarray, primary screen, stem cell growth factor project, biochemical, small-molecule microarray, fluorescence 635/667 (AID 1087); conditions: higher = more signal;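 further: score merges spot fluorescence at 667nm with spot signal to noise ratio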
# Chain of Neurogenic locus notch homolog protein 2 (Homo sapiens) (Q04721 whole entry, looked up, canonical isoform): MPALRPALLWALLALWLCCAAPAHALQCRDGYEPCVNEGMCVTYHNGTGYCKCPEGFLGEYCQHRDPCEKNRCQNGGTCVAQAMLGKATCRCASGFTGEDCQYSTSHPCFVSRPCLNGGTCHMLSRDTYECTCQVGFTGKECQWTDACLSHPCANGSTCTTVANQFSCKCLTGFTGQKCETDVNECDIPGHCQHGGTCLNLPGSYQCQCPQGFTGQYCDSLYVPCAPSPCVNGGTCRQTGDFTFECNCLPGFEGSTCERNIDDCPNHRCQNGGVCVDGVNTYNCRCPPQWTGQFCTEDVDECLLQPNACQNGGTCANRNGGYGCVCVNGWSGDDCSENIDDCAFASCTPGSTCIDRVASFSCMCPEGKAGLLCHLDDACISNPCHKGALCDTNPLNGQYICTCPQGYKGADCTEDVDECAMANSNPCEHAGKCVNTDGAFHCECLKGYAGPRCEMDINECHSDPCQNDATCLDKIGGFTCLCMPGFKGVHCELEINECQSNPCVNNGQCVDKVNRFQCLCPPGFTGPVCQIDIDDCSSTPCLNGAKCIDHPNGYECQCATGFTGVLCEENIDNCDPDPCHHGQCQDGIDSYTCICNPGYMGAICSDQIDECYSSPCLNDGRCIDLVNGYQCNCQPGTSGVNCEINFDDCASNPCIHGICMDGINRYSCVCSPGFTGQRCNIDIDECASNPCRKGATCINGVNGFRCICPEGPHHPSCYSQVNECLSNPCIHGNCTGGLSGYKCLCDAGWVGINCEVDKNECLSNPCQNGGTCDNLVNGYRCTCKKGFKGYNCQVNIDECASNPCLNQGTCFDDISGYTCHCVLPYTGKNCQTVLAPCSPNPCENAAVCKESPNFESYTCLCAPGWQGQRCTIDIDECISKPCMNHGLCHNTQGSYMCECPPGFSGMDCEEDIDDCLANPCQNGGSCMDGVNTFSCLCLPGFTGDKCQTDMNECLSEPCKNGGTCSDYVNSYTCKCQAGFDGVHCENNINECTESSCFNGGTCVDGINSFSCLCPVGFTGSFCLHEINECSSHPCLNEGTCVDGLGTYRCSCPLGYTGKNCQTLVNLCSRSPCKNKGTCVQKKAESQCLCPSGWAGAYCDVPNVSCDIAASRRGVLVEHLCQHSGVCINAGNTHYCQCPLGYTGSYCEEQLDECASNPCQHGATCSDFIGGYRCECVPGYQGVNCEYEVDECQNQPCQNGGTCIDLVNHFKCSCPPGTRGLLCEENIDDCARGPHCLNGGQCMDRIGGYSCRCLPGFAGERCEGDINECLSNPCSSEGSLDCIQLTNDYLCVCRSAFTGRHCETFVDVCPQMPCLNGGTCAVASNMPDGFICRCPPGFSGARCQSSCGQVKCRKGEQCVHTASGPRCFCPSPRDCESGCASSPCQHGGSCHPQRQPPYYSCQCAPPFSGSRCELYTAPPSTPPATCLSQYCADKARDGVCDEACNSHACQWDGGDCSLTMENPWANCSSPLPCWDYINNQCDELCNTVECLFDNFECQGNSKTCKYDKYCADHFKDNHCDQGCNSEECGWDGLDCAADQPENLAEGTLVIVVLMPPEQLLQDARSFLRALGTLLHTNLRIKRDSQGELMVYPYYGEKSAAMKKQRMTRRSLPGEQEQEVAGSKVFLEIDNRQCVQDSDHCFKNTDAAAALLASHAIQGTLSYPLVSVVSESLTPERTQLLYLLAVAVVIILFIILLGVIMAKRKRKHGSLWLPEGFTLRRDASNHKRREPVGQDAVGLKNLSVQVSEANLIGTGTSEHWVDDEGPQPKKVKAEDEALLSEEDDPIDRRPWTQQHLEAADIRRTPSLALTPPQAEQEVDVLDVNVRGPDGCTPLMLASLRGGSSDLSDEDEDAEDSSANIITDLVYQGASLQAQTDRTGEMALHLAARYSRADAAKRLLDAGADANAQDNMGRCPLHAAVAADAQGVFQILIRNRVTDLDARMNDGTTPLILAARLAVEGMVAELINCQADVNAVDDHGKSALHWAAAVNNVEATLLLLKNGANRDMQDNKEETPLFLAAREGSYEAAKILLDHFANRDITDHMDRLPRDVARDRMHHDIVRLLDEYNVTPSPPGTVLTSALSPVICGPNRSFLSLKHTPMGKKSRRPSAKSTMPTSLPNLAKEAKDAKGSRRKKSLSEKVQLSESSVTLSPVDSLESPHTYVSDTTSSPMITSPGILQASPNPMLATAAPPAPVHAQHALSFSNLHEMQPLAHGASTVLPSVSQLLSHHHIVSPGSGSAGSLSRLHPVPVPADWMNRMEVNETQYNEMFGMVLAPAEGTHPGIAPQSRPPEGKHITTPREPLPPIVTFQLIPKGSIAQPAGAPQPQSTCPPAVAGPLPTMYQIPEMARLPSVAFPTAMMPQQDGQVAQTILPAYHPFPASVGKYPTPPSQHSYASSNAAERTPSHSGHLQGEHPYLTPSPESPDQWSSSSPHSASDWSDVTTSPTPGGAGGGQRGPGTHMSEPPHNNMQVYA
# Chain of Pro-neuregulin-1, membrane-bound isoform (Homo sapiens) (Q02297 whole entry, looked up, the tested form may be a part, canonical isoform): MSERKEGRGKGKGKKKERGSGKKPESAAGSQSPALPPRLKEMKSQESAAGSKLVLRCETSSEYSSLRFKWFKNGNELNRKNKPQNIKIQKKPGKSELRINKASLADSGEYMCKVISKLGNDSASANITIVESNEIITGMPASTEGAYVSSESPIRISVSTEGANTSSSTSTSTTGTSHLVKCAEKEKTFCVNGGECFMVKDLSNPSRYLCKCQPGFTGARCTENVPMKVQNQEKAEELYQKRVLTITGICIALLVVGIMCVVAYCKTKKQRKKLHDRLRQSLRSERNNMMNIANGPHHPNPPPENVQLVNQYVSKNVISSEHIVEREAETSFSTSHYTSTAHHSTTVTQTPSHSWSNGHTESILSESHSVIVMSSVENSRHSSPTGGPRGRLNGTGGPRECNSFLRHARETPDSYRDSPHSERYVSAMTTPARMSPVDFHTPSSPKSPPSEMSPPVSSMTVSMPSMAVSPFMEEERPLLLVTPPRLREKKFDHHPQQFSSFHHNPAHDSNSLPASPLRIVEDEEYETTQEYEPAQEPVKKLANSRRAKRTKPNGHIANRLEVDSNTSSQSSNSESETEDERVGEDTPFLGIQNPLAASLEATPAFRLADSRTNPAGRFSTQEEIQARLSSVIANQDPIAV
smiles,measurement,setting,value
O=C(NC1CC1)[C@@H]1c2ccccc2C(=O)N(C2Cc3ccccc3C2)[C@H]1c1ccc(CO)cc1,composite z-score,[1],-0.549
same,composite z-score,[2],0.847
same,composite z-score,[3],-0.0618
same,composite z-score,[4],0.139
same,composite z-score,[5],1.01
same,composite z-score,[6],0.639
same,composite z-score,[7],0.807
same,z-score,[8],-0.838 (inactive)
same,composite z-score,[9],0.325
same,composite z-score,[10],1.38
COc1cc2c(cc1O)C=[N+](Cc1cc3c(cc1Br)OCO3)CC2,composite z-score,[1],0.305
same,composite z-score,[2],0.08
same,composite z-score,[3],-0.131
same,composite z-score,[4],0.0873
same,composite z-score,[5],-0.441
same,composite z-score,[6],0.632
same,composite z-score,[7],0.042
same,z-score,[8],2.28 (inactive)
same,composite z-score,[9],-0.332
same,composite z-score,[10],-0.137
O=C1O[C@H](c2ccccc2)[C@H](c2ccccc2)N2[C@H]1[C@@H](C(=O)N1CCN(c3ncccn3)CC1)[C@]1(C(=O)Nc3ccc(C#CC4=CCCCC4)cc31)[C@H]2c1ccccc1OCCO,composite z-score,[1],-0.218
same,composite z-score,[2],0.337
same,composite z-score,[3],0.009
same,composite z-score,[4],0.548
same,composite z-score,[5],1.25
same,composite z-score,[6],0.694
same,composite z-score,[7],1.26
same,z-score,[8],-0.342 (inactive)
same,composite z-score,[9],0.239
same,composite z-score,[10],0.0139
[N-]=[N+]=Nc1ccccc1[C@H]1OC(c2ccc(OCCCO)cc2)=N[C@@]1(CCS(=O)(=O)c1ccccc1)C(=O)NCc1ccccc1,composite z-score,[1],-0.196
same,composite z-score,[2],0.144
same,composite z-score,[3],0.0843
same,composite z-score,[4],0.935
same,composite z-score,[5],1.66
same,composite z-score,[6],1.44
same,composite z-score,[7],1.34
same,z-score,[8],5.01 (inactive)
same,composite z-score,[9],1.58
same,composite z-score,[10],0.258
CC1CC/C=C\[C@H]2OC34C=CCN(c5ccc6ccccc6c5)C(=O)[C@H]3N(CCO)C(=O)[C@@H]4C2C(=O)O1 (stereo not given in full),composite z-score,[1],-0.17
same,composite z-score,[2],0.122
same,composite z-score,[3],-0.0996
same,composite z-score,[4],0.0867
same,composite z-score,[5],-1.18
same,composite z-score,[6],-0.378
same,composite z-score,[7],0.868
same,z-score,[8],0.571 (inactive)
same,composite z-score,[9],-0.358
same,composite z-score,[10],1.74
O=C(NCCN1CCOCC1)[C@@H]1c2ccccc2C(=O)N(Cc2cc(C(F)(F)F)cc(C(F)(F)F)c2)[C@H]1c1ccc(CO)cc1,composite z-score,[1],0.284
same,composite z-score,[2],0.183
same,composite z-score,[3],-0.116
same,composite z-score,[4],-0.214
same,composite z-score,[5],-1.28
same,composite z-score,[6],1.27
same,composite z-score,[7],1.25
same,z-score,[8],0.0006 (inactive)
same,composite z-score,[9],0.0794
same,composite z-score,[10],-0.0994
C=C(CCCC)/C(=C/C[C@H](OC(=O)c1ccncc1)c1ccc(OCCO)cc1)c1cc(C(=O)OC)ccc1OC,composite z-score,[1],-0.126
same,composite z-score,[2],0.123
same,composite z-score,[3],-0.031
same,composite z-score,[4],1.15
same,composite z-score,[5],0.563
same,composite z-score,[6],0.348
same,composite z-score,[7],1.01
same,z-score,[8],31.6 (active)
same,composite z-score,[9],-0.348
same,composite z-score,[10],-0.195
CS(=O)(=O)CCOC(=O)C1=CC(CCCO)=CC(C2CC2)N(Cc2cc3c(cc2Br)OCO3)C=C1C(=O)OCCS(C)(=O)=O (stereo not given),composite z-score,[1],-0.0672
same,composite z-score,[2],0.702
same,composite z-score,[3],-0.0752
same,composite z-score,[4],0.142
same,composite z-score,[5],0.6
same,composite z-score,[6],1.88
same,composite z-score,[7],1.2
same,z-score,[8],-0.517 (inactive)
same,composite z-score,[9],0.114
same,composite z-score,[10],-0.0754
COC(=O)[C@@]1(Cc2ccccc2)[C@H]2c3cc(C(=O)N4CCCC4)n(Cc4ccc(O)c(OC)c4)c3C[C@H]2CN1C(=O)c1ccccc1,composite z-score,[1],0.528
same,composite z-score,[2],-0.162
same,composite z-score,[3],0.185
same,composite z-score,[4],0.0854
same,composite z-score,[5],1.53
same,composite z-score,[6],1.66
same,composite z-score,[7],1.39
same,z-score,[8],-0.433 (inactive)
same,composite z-score,[9],1.04
same,composite z-score,[10],0.651
CCCCN1CC=CC23O[C@@H]4C=CCOC(=O)[C@@H]4[C@H]2C(=O)N(CCCCCCO)[C@@H]3C1=O (stereo not given in full),composite z-score,[1],1.22
same,composite z-score,[2],-0.64
same,composite z-score,[3],-0.141
same,composite z-score,[4],-1.34
same,composite z-score,[5],-1.86
same,composite z-score,[6],1.01
same,composite z-score,[7],1.3
same,z-score,[8],-0.0048 (inactive)
same,composite z-score,[9],-0.581
same,composite z-score,[10],-0.134
O=C1NC(=O)C2C1C=CC(C(O)C=Cc1ccc([N+](=O)[O-])cc1)N2Nc1ccc(Cl)cc1Cl (stereo not given),composite z-score,[1],1.03
same,composite z-score,[2],0.723
same,composite z-score,[3],0.136
same,composite z-score,[4],0.797
same,composite z-score,[5],1.69
same,composite z-score,[6],1.87
same,composite z-score,[7],1.12
same,z-score,[8],0.0592 (inactive)
same,composite z-score,[9],0.939
same,composite z-score,[10],0.206
C=C(CCCC)C(=O)CC[C@@H](OC(C)=O)c1ccc(CO)o1,composite z-score,[1],-0.327
same,composite z-score,[2],0.349
same,composite z-score,[3],-0.0729
same,composite z-score,[4],0.726
same,composite z-score,[5],-0.426
same,composite z-score,[6],-0.306
same,composite z-score,[7],-0.0318
same,z-score,[8],0.514 (inactive)
same,composite z-score,[9],0.911
same,composite z-score,[10],0.0505
